A short description of experiment [1]: A CellTox Green Cytotoxicity Assay to monitor cytotoxicity in HEK293 cells - 32 hour (AID 1224881). Also: nearly all actives have a fitted effect of over 40% in size. In a few lines:
(§1)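 HEK293 cells premixed with CellTox Green dye were seeded at 600 cells/well and left 5 h at 37 C/5% CO2 before pin transfer of 23 nL compound in DMSO. Fluorescence from dye bound to dead-cell DNA was read during 40 h treatment.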

Experiment [2] can be described thus: A CellTox Green Cytotoxicity Assay to monitor cytotoxicity in HepG2 cells - 0 hour (AID 1224882). Also: nearly all actives have a fitted effect of over 35% in size. The method, boiled down:
(§2)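 HepG2 cells were seeded together with the CellTox Green dye at 600 cells/well, left 5 h at 37 C/5% CO2, then given compounds in DMSO. Fluorescence from dye bound to dead-cell DNA was read repeatedly over 40 h of treatment at 37 C.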

The nature of experiment [3]: A CellTox Green Cytotoxicity Assay to monitor cytotoxicity in HepG2 cells - 32 hour (AID 1224883). Also: nearly all actives have a fitted effect of over 50% in size. Also: potency is read from the fitted curve at half-maximal effect. In a few lines: as §2
Experiment [4] is described as follows: A CellTox Green Cytotoxicity Assay to monitor cytotoxicity in HEK293 cells - 8 hour (AID 1224884). Also: nearly all actives have a fitted effect of over 35% in size. In a few lines:
as §1

Experiment [5] can be described thus: qHTS RealTime-Glo MT Cell Viability Assay in HepG2 cells - 16 hour (AID 1224885). Also: nearly all actives have a fitted effect of over 50% in size. The method, boiled down: (§3)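 Cells + NanoLuc/prosubstrate dispensed (600 cells/well) → 5 h at 37 C/5% CO2 → compounds in DMSO transferred → 40 h incubation at 37 C, luminescence read at 0, 8, 16, 24, 32, 40 h.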
Experiment [6] can be described thus: qHTS RealTime-Glo MT Cell Viability Assay in HEK293 cells - 24 hour (AID 1224886). Also: nearly all actives have a fitted effect of over 50% in size. Also: potency is read from the fitted curve at half-maximal effect. In a few lines:
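Tox21 10K qHTS, HEK293, 600 cells/well, RealTime-Glo reagent co-dispensed with cells; 5 h preincubation, compound by pintool, 37 C, luminescence at 0–40 h.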

A short description of experiment [7]: qHTS RealTime-Glo MT Cell Viability Assay in HEK293 cells - 8 hour (AID 1224887). Also: nearly all actives have a fitted effect of over 50% in size. Also: potency is read from the fitted curve at half-maximal effect. In a few lines: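 HEK293 cells mixed with RealTime-Glo reagents (NanoLuc plus cell-permeant prosubstrate) at 600 cells/well, preincubated 5 h at 37 C/5% CO2, then given 23 nL compound in DMSO. Nonlytic luminescence from viable cells was read at 0, 8, 16, 24, 32 and 40 h.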
Experiment [8] can be described thus: A CellTox Green Cytotoxicity Assay to monitor cytotoxicity in HEK293 cells - 16 hour (AID 1224888). Also: nearly all actives have a fitted effect of over 35% in size. In a few lines:
as §1

Experiment [9] is described as follows: qHTS RealTime-Glo MT Cell Viability Assay in HepG2 cells - 0 hour (AID 1224889). Also: nearly all actives have a fitted effect of over 50% in size. Also: potency is read from the fitted curve at half-maximal effect. The method, boiled down:
as §3

Experiment [10] is described as follows: A CellTox Green Cytotoxicity Assay to monitor cytotoxicity in HepG2 cells - 8 hour (AID 1224890). Also: nearly all actives have a fitted effect of over 45% in size. In a few lines:
as §2

Several values for one entry are separate records, joined by “and”; a condition that tells them apart may be missing. Identical values can stand only once. Records with an inconclusive call do not appear. Some compounds were tested as several samples or in several runs, with calls that do not always agree. Activity calls are given as the source filed them. Calls follow the shape of the dose curve; as a rule, active = well fitted curve in the direction sought with a large enough effect in the repeat runs; inconclusive = weak or mixed curves; inactive = no such curve, though single readings can be large; an effect the other way counts as inactive or inconclusive.

On to `CC(C)COC(=O)c1ccccc1C(=O)OCC(C)C`, for which the Potency result in experiment [1], in [2], in experiment [3], in experiment [4], in [5] and in experiment [6] was “inactive” in each case. Moreover, the Potency entry in [7], in experiment [8], in experiment [9] and in experiment [10] was “inactive” throughout.
`Cc1ccc([N+](=O)[O-])cc1`: the Potency result in experiment [1], in experiment [2], in experiment [3], in [4], in experiment [5] and in experiment [6] was “inactive” each time. The Potency result in experiment [7], in experiment [8], in [9] and in [10] was “inactive” each time.
Take `N#CC(c1ccccc1)c1ccccc1`: the Potency result in experiment [1], in experiment [2], in [3], in experiment [4], in experiment [5] and in [6] was “inactive” each time. The Potency result in [7], in experiment [8], in [9] and in [10] was “inactive” in each case.
As for `N#Cc1nn(-c2c(Cl)cc(C(F)(F)F)cc2Cl)c(N)c1S(=O)C(F)(F)F` (stereo unspecified), the Potency entry in [1], in experiment [2], in [3], in experiment [4], in experiment [5] and in [8] was “inactive” in each case. Further, the Potency entry in experiment [9] and in [10] was “inactive” in each case. Moreover, the Potency in [6] and in experiment [7] was 19.6 µM (active) throughout.
In the case of `ClC(Cl)(Cl)Br`, the Potency entry in experiment [1], in [2], in experiment [3], in experiment [4], in [5] and in experiment [6] was “inactive” in each case. For the same molecule, the Potency result in experiment [7], in experiment [8], in experiment [9] and in experiment [10] was “inactive” in each case.
On to `Cc1cc(Cl)ccc1N=CN(C)C`, for which the Potency entry in [1], in [2], in experiment [3], in experiment [4], in experiment [5] and in experiment [6] was “inactive” in each case. Besides, the Potency result in [7], in [8], in [9] and in experiment [10] was “inactive” in each case.
On to `C[C@]12CC[C@H]3[C@@H](CCC4=CC(=O)CC[C@@H]43)[C@@H]1CC[C@@H]2O`, for which the Potency entry in experiment [1], in [2], in experiment [3], in experiment [4], in [5] and in experiment [6] was “inactive” each time. Besides, the Potency entry in experiment [7], in experiment [8], in experiment [9] and in experiment [10] was “inactive” throughout.
Regarding `COc1ccc(C=O)cc1OC`, the Potency result in experiment [1], in [2], in [3], in experiment [4], in experiment [5] and in experiment [6] was “inactive” each time. Further, the Potency entry in experiment [7], in [8], in experiment [9] and in experiment [10] was “inactive” in each case.
For the molecule `COc1ccc(CO)cc1`, the Potency result in experiment [1], in [2], in [3], in [4], in experiment [5] and in [6] was “inactive” each time. The Potency result in experiment [7], in experiment [8], in [9] and in experiment [10] was “inactive” in each case.
On to `CC(C)(O)C#N`, for which the Potency entry in experiment [1], in experiment [2], in experiment [3], in [4], in experiment [5] and in experiment [6] was “inactive” throughout. For the same molecule, the Potency result in experiment [7], in experiment [8], in [9] and in experiment [10] was “inactive” each time.
As for `CN(C)P(=O)(N(C)C)N(C)C`, the Potency entry in experiment [1], in [2], in experiment [3], in experiment [4], in experiment [5] and in [6] was “inactive” in each case. Further, the Potency result in experiment [7], in experiment [8], in experiment [9] and in experiment [10] was “inactive” throughout.
As to `S=c1[nH]c2ccccc2[nH]1`, the Potency result in experiment [1], in experiment [2], in [4], in experiment [5], in experiment [6] and in experiment [7] was “inactive” in each case. Besides, the Potency entry in experiment [8], in [9] and in experiment [10] was “inactive” in each case. In experiment [3], the Potency entry is “inactive and 21.9 µM (active)”.
As for `O=NN1CCOCC1`, the Potency entry in experiment [1], in experiment [2], in [3], in experiment [4], in [5] and in [8] was “inactive” throughout. In addition, the Potency entry in experiment [9] and in [10] was “inactive” each time. Moreover, the Potency entry was “inactive and 2.45 µM (active)” in [6]; “inactive and 7.76 µM (active)” in experiment [7].
For the molecule `c1ccc2c(c1)Nc1ccccc1S2`, the Potency entry in [1], in [2], in experiment [3], in experiment [4], in experiment [5] and in experiment [8] was “inactive” in each case. The Potency entry in experiment [9] and in experiment [10] was “inactive” in each case. The Potency was 11 µM (active) and 10.7 µM (active) in experiment [6]; 13.8 µM (active) and 10.7 µM (active) in experiment [7].
Regarding `C=CC(Cl)CCl` (stereo unspecified), the Potency entry in experiment [1], in [2], in experiment [3], in [4], in experiment [5] and in experiment [6] was “inactive” in each case. Moreover, the Potency entry in experiment [7], in experiment [8], in experiment [9] and in [10] was “inactive” in each case.
`Brc1ccc(Br)cc1`: the Potency entry in [1], in experiment [2], in experiment [3], in [4], in [5] and in [6] was “inactive” in each case. For the same molecule, the Potency entry in experiment [7], in [8], in experiment [9] and in experiment [10] was “inactive” throughout.
On to `CC(C)CON=O`, for which the Potency result in [1], in experiment [2], in [3], in experiment [4], in experiment [5] and in experiment [6] was “inactive” throughout. The Potency result in [7], in experiment [8], in [9] and in experiment [10] was “inactive” in each case.
`CN(C)c1nc(=O)n(C2CCCCC2)c(=O)n1C`: the Potency result in experiment [1], in experiment [2], in [3], in [4], in experiment [6] and in experiment [7] was “inactive” throughout. The Potency result in experiment [8], in [9] and in experiment [10] was “inactive” throughout.
With `O=C(O)CF`, the Potency entry in [1], in experiment [2], in experiment [4], in experiment [6], in [7] and in experiment [8] was “inactive” each time. In addition, the Potency result in experiment [9] and in [10] was “inactive” in each case. The Potency result in experiment [3] was “inactive and 19.5 µM (active)”.
Regarding `CCN(CC)C(=O)C(C)Oc1cccc2ccccc12` (stereo unspecified), the Potency result in experiment [1], in experiment [2], in experiment [3], in [4], in [6] and in experiment [7] was “inactive” throughout. The Potency entry in [8] and in [10] was “inactive” each time. The Potency in experiment [9] is 43.6 µM (active).
As for `CNC(=O)Oc1cccc2c1OC(C)(C)C2`, the Potency result in experiment [1], in experiment [2], in experiment [3], in experiment [4], in experiment [6] and in experiment [7] was “inactive” throughout. Also, the Potency entry in experiment [8], in [9] and in experiment [10] was “inactive” throughout.

Source of the values: PubChem BioAssay (Tox21).
